This is an account of results in PubChem BioAssay (NCI).

Values joined by “and” are separate entries in the source; they are usually repeats but may differ in a detail not shown here. Equal values may be shown once. About 83,000 compounds went through this panel and 20% of them were active in at least one assay; those are over-represented in the sample as a whole.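 Step 1: grow cells in 96-well plates. Step 2: add test compound at a single concentration. Step 3: incubate 48 h. Step 4: record percent growth.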 Unmarked numbers belong to inactive results. Active and inactive are the calls of the source. The calls were made as follows: active = growth percent below 10; inactive = the rest.

Holding throughout (assay): NCI-60 one-dose screen, 48 h (100 = growth as untreated, 0 = no growth, -100 = all killed)
Common to all, as to settings: 10 µM

In assay [1] the test system is RPMI-8226 leukemia.
For assay [2], the system named is OVCAR-8 ovarian.
Assay [3] concerns OVCAR-5 ovarian.
The subject of assay [4] is OVCAR-4 ovarian.
In assay [5] the test system is SK-OV-3 ovarian.
In assay [6] the test system is IGROV1 ovarian.
For assay [7], the system named is OVCAR-3 ovarian.
Assay [8] has as its system HS 578T breast.
Assay [9] relates to NCI/ADR-RES ovarian.
Assay [10] deals with T-47D breast.
For assay [11], the system named is BT-549 breast.
Assay [12] relates to MDA-MB-435 melanoma.
In assay [13] the test system is SW-620 colon.
The test system of assay [14] is MCF7 breast.
Assay [15] concerns HCT-116 colon.
Assay [16] relates to HCC-2998 colon.
In assay [17] the test system is KM12 colon.
Assay [18] deals with MDA-MB-468 breast.

Take `O=C(Nc1ccc(I)cc1F)c1cc(-c2ccc(F)cc2F)ccc1O`: the growth is -18.1% (active) in [1]; 8.5% (active) in [2]; 3.54% (active) in assay [3]; 17.2% in assay [4]; -10.6% (active) in [5]; 22.7% in [6]. Moreover, the growth is -1.28% (active) in [7]; 2.66% (active) in [8]; -8.34% (active) in [9]; -22.7% (active) in assay [10]; -12.5% (active) in assay [11]; 0.752% (active) in [12]. The growth in assay [13] was 10.1%; in [14] it was -12.8% (active); in [15] it was 17.2%; in assay [16] it was 5.11% (active); in assay [17] it was 6.39% (active); in [18], -26.8% (active).
Turning to `COc1ccccc1NCc1ccc(CO)n1-c1ccc(C)cc1`, the growth in [1] is 85.8%; in [2], 101%; in [3], 111%; in assay [4] it was 97.7%; in assay [5], 81.5%; in [6], 91.5%. Further, the growth is 95.6% in [7]; 98% in [8]; 95.9% in [9]; 77.4% in [10]; 101% in assay [11]; 110% in assay [12]. Moreover, the growth in [13] is 109%; in [14], 85.3%; in assay [15], 80%; in [16], 114%; in [17], 105%; in assay [18] it was 97.3%.
With `COc1ccc2[nH]c(=O)c(CSc3nccc(-c4ccc(Cl)cc4)n3)cc2c1`, the growth in [1] is 17.6%; in [2], -10.4% (active); in assay [3], 50.9%; in assay [4] it was 36.3%; in assay [5], 42.1%; in assay [6], 60.9%. Further, the growth was 44.8% in [7]; 37.2% in assay [8]; 12.2% in assay [9]; -8.11% (active) in assay [10]; 30.6% in assay [11]; 55% in assay [12]. Moreover, the growth was 45.4% in assay [13]; 7.81% (active) in [14]; -30.5% (active) in assay [15]; 48.3% in assay [16]; 31.7% in assay [17]; -28.5% (active) in assay [18].
`O=C1Nc2ccc(Cl)cc2/C1=C/c1cccc(OCc2ccccc2)c1`: the growth in assay [1] was -28.1% (active); in assay [2], 14.6%; in [3] it was 69.2%; in [4], 33.5%; in assay [5], 75.3%; in assay [6] it was 36.7%. In addition, the growth was 8.28% (active) in assay [7]; 6.44% (active) in assay [8]; 8.34% (active) in assay [9]; 12.5% in assay [10]; 41.9% in [11]; 35.4% in assay [12]. Moreover, the growth in assay [13] is 45.4%; in assay [14] it was 9.65% (active); in [15], 17%; in assay [17], 38.9%; in assay [18], -10.2% (active).
With `Brc1ccc(/C=C/c2n(Cc3ccc4ccccc4c3)c3ccccc3[n+]2Cc2ccc3ccccc3c2)cc1`, the growth was -56.8% (active) in assay [1]; -64% (active) in assay [2]; -91.1% (active) in [3]; -85.9% (active) in assay [4]; -3.34% (active) in assay [5]; -68.4% (active) in [6]. Further, the growth in assay [7] was -89.5% (active); in [8], -43.6% (active); in [9], 78.7%; in assay [10], -58.1% (active); in assay [11], -56.6% (active); in [12], -94% (active). Moreover, the growth in assay [13] was -73.9% (active); in [14], -65.7% (active); in assay [15], -86.5% (active); in assay [17] it was -40.7% (active); in assay [18] it was -88.7% (active).
For `Cc1ccc(-c2cc(-c3cc4ccccc4nc3Cl)[nH]c(=O)n2)cc1`, the growth in [1] was -30.1% (active); in assay [2], -49.3% (active); in [3], -8.44% (active); in [4], 48.1%; in assay [5] it was 51.6%; in assay [6], 28.6%. Besides, the growth is 8.33% (active) in assay [7]; 1.21% (active) in assay [8]; -38.8% (active) in assay [9]; 3.13% (active) in assay [10]; -76.8% (active) in assay [11]; 19.1% in assay [12]. Besides, the growth in assay [13] was -46.3% (active); in assay [14], 1.81% (active); in assay [15], -72.8% (active); in assay [16] it was -1.29% (active); in [17] it was -18.6% (active); in assay [18], -7.37% (active).
As to `O=c1[nH]n(C(=S)N/N=C/c2ccc(F)cc2)c(=O)c2ccccc12`, the growth in assay [1] is -22.5% (active); in assay [2] it was 36.4%; in [3] it was 91.2%; in assay [4] it was 82%; in assay [5] it was 102%; in assay [6] it was 90.5%. The growth in assay [7] was 32.5%; in assay [8], 91.6%; in assay [9], 31.1%; in assay [10] it was 58.7%; in [11], 70.1%; in assay [12], 84.5%. Further, the growth was 30.4% in assay [13]; 15.9% in [14]; -66% (active) in [15]; 92.9% in [16]; 57.7% in assay [18].
For `CC(=O)c1ccc(NC(=O)NCn2c(=O)[nH]c3ccccc3c2=O)cc1`, the growth in assay [1] is 87.8%; in [2], 101%; in [3], 107%; in assay [4], 107%; in assay [5], 94.9%; in assay [6] it was 104%. Further, the growth in [7] was 131%; in assay [8], 97.3%; in assay [9], 107%; in assay [10] it was 83%; in assay [11], 159%; in assay [12], 99.6%. In addition, the growth in assay [13] is 101%; in assay [14], 83%; in [15] it was 110%; in assay [17] it was 103%; in assay [18], 92%.
With `Clc1ccc(/C=N/Nc2ncnc3sc4c(c23)CCN(Cc2ccccc2)C4)cc1`, the growth in [1] is 14%; in [2] it was -56.2% (active); in assay [3], -18.8% (active); in assay [4], -75.9% (active); in [5], 30.3%; in assay [6], 34.4%. Also, the growth in assay [7] was -79.9% (active); in assay [8] it was -11% (active); in assay [9], -55.2% (active); in [10] it was -0.297% (active); in assay [11], -6.23% (active); in [12], -45.3% (active). Moreover, the growth is -74% (active) in assay [13]; -47.5% (active) in assay [14]; -93.5% (active) in assay [15]; 19.8% in [16]; -26.9% (active) in assay [17]; -62.4% (active) in assay [18].
For `O=c1oc2ccc(-c3ccc(F)cc3F)cc2c(=O)n1-c1ccc(Cl)c(C(F)(F)F)c1`, the growth in [1] is -32.1% (active); in [2] it was 6.71% (active); in assay [3] it was -2.12% (active); in assay [4] it was 16.1%; in [5], -4.08% (active); in assay [6], 17.8%. Besides, the growth in assay [7] was 11.7%; in assay [8] it was -0.864% (active); in assay [9], -12.2% (active); in assay [10] it was -12.5% (active); in assay [11] it was -37.4% (active); in assay [12], -5.35% (active). The growth is 13% in assay [13]; -16.2% (active) in [14]; 9.46% (active) in assay [15]; 2.17% (active) in assay [16]; -14% (active) in assay [17]; 3.54% (active) and -40.4% (active) in [18].
`COc1ccc(N2N=C(c3ccc4c(c3)OCCO4)CC2c2cccc(NC(=O)CCCNS(=O)(=O)c3ccc(F)cc3)c2)cc1` (stereo not drawn): the growth in [1] was 41.2%; in assay [2] it was 87.7%; in assay [3], 89%; in assay [4] it was 60%; in [5] it was 101%; in [6], 81.5%. For the same compound, the growth in [7] was 81.3%; in [8], 78.7%; in assay [9], 88.5%; in assay [10], 63.3%; in assay [11], 78.3%; in assay [12] it was 69.7%. Further, the growth in [13] was 95.2%; in assay [14], 60.7%; in assay [15] it was 73.3%; in assay [16] it was 77.1%; in [18], 60.8%.
As to `CC(=O)NNc1ccc2nnc(-c3ccc(Br)cc3)n2n1`, the growth in assay [1] was 91.7%; in assay [2] it was 105%; in assay [3], 102%; in [4], 99.4%; in assay [5], 81.2%; in assay [6], 105%. The growth was 104% in assay [7]; 102% in assay [8]; 101% in assay [9]; 84.2% in assay [10]; 90.2% in [11]; 94.6% in [12]. For the same compound, the growth in assay [13] was 102%; in assay [14], 87.8%; in [15], 101%; in assay [17], 105%; in assay [18] it was 97.4%.
As for `CCOC(=O)C1NN(c2ccc(S(N)(=O)=O)cc2)c2nc3nc(-c4cccs4)cc(-c4cccs4)c3c(=O)n21` (stereo not drawn), the growth in assay [1] was 77.9%; in [2] it was 86.7%; in assay [3], 100%; in assay [4], 70.2%; in assay [5], 93.6%; in assay [6], 104%. The growth in assay [7] was 89.9%; in [8], 8.11% (active); in assay [9], 88.6%; in [10] it was 85.4%; in assay [11], 50.1%; in assay [12], 106%. The growth in assay [13] was 93.1%; in assay [14], 74.2%; in [16], 107%; in assay [17], 69.7%; in assay [18], 99.5%.
In the case of `N#Cc1c(-c2ccc(F)cc2)nc(SCc2ccc([N+](=O)[O-])cc2)nc1N1CCOCC1`, the growth in assay [1] was 80.3%; in [2], 53.1%; in assay [3], 92.1%; in assay [4], 57.2%; in [5] it was 44.5%; in assay [6], 80.5%. In addition, the growth in [7] is 69.7%; in [8] it was 15.6%; in [9], 41.6%; in [10], 55.5%; in assay [11] it was 58.5%; in assay [12], 84%. Also, the growth is 80.5% in assay [13]; 58.5% in [14]; 90.7% in [16]; 84.9% in assay [17]; 50.6% in [18].
Turning to `O=C(NCCCCC(c1ccc(F)cc1)c1ccc(F)cc1)NCCCc1cccnc1`, the growth was -42.1% (active) in [1]; 11.4% in assay [2]; 27.9% in assay [3]; 20.6% in [4]; 23.6% in [5]; 31.6% in assay [6]. Besides, the growth in assay [7] was 26.5%; in assay [8], 56.4%; in assay [9] it was 12.9%; in assay [10], 5.2% (active); in assay [11], -16.4% (active); in assay [12], 11.9%. Besides, the growth in assay [13] is 17.3%; in [14], 13.2%; in assay [16] it was 29.2%; in assay [17] it was 18%; in assay [18], -3.04% (active).
On to `C=C1CC[C@H](C(=C)C)[C@H]2C=C(C)C(=O)C3=C(C(=O)[C@@](C)(O)C3)[C@H]12`, for which the growth in [1] is -22.5% (active); in [2], -96.5% (active); in assay [3] it was -87.2% (active); in assay [4], -81.8% (active); in [5], -89.1% (active); in assay [6], -61.4% (active). Moreover, the growth in assay [7] is -41.7% (active); in assay [8], -13.1% (active); in assay [10], -59.3% (active); in [11], -43.7% (active); in [12], -58% (active); in [13], -53.3% (active). Besides, the growth in [14] is -70.5% (active); in [15] it was 12.2%; in [16], -84.4% (active); in [17], -73.9% (active); in [18], -69.5% (active).
